Experiments:
Assay in all cases: log2 ratio of Biotin-Ahx-Ub-VS probe labelling (fragment/DMSO); higher = less target engagement (more negative = stronger competition), active = hit call of the paper (q ≤ 0.05, log2 ratio ≤ -1)
Details in all cases: compound concentration: 200 uM; treatment time: 3 h
USP34 = USP34 (UniProt Q70CQ2)
Summary of the method: (§1)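 Average log2 ratios of fragment over vehicle were obtained by unpaired t-test from global-median-normalised Spectronaut label-free quantities. Proteins with ≥2 unique peptides were included. HEK293T lysate (495 µg per sample) was treated in triplicate with fragment at 200 µM or vehicle for 3 h, then with Biotin-Ahx-Ub-VS at 0.5 µM final for 1 h, and labelled DUBs were NeutrAvidin-enriched and run by diaPASEF LC-MS/MS.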

USP36 = target: T1, USP36 (UniProt Q9P275)
T1 sequence (whole entry): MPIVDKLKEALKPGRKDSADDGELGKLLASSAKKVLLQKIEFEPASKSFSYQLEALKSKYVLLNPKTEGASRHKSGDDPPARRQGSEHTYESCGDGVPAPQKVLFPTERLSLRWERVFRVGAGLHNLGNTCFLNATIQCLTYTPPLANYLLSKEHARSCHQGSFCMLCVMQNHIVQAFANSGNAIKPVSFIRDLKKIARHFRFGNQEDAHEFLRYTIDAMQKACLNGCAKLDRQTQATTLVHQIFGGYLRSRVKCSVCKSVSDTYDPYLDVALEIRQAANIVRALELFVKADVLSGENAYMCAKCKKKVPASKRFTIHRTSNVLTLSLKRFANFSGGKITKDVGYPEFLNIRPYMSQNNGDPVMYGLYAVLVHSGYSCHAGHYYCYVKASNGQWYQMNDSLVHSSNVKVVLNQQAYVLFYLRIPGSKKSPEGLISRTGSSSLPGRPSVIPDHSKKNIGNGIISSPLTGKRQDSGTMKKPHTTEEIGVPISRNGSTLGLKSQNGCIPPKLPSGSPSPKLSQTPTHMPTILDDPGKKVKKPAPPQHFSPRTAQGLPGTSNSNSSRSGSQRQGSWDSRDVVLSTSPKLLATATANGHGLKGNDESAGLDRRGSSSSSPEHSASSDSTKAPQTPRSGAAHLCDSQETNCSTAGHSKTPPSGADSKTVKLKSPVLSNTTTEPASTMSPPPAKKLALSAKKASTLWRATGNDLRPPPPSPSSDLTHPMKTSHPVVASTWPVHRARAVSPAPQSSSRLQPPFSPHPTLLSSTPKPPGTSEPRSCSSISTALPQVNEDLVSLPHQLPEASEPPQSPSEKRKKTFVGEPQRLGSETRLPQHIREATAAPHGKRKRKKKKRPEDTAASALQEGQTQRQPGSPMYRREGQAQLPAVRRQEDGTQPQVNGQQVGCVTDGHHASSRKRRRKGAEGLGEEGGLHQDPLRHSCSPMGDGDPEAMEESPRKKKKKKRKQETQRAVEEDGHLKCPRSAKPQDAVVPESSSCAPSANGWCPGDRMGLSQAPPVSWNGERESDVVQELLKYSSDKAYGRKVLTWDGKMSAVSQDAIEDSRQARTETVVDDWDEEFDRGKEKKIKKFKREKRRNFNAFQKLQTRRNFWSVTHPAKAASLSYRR
Summary of the method: as §1

USP38 = target: T2, USP38 (UniProt Q8NB14)
T2 sequence (whole entry): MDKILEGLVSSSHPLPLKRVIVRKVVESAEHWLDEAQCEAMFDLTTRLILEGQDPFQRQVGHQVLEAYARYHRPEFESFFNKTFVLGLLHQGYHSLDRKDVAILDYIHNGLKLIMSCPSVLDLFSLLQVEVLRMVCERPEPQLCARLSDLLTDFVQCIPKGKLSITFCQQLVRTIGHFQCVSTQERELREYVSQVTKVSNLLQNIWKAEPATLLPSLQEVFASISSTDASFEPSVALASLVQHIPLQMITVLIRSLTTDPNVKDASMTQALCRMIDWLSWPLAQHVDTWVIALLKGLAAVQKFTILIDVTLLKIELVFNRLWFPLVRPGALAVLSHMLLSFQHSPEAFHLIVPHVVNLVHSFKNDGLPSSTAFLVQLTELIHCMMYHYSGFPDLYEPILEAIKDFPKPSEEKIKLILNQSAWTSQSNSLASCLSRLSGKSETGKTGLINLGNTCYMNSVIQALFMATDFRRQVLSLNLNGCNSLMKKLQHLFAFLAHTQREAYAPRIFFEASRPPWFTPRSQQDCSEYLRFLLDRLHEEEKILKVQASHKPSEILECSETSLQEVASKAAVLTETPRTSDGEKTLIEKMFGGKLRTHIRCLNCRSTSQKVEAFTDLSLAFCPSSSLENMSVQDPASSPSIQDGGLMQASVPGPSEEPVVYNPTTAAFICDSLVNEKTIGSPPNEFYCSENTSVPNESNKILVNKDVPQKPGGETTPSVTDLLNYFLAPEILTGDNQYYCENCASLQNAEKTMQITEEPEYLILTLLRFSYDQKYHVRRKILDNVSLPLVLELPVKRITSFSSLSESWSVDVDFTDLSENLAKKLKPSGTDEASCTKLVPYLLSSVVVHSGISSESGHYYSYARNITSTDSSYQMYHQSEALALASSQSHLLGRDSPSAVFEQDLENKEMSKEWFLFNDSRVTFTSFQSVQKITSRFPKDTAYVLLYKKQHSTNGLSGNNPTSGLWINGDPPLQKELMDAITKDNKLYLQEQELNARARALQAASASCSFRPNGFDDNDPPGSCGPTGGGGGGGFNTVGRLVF
Summary of the method: as §1

USP39 = target: T3, USP39 (UniProt Q53GS9)
T3 sequence (whole entry): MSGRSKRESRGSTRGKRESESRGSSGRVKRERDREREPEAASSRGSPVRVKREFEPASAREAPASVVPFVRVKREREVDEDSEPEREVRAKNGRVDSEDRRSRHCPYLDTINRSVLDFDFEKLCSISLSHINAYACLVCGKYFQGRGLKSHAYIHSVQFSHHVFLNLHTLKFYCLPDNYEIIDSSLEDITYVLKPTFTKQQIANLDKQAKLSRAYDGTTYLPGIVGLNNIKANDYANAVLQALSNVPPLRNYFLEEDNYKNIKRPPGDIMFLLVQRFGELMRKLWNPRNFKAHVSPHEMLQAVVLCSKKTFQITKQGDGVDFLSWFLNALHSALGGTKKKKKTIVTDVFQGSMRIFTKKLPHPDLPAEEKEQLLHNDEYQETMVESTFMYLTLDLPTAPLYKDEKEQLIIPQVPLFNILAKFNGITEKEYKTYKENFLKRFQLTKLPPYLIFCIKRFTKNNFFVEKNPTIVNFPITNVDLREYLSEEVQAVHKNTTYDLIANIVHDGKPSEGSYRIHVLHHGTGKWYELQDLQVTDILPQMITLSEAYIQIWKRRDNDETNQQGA
Summary of the method: as §1

USP4 = target: T4, USP4 (UniProt Q13107)
T4 sequence (whole entry): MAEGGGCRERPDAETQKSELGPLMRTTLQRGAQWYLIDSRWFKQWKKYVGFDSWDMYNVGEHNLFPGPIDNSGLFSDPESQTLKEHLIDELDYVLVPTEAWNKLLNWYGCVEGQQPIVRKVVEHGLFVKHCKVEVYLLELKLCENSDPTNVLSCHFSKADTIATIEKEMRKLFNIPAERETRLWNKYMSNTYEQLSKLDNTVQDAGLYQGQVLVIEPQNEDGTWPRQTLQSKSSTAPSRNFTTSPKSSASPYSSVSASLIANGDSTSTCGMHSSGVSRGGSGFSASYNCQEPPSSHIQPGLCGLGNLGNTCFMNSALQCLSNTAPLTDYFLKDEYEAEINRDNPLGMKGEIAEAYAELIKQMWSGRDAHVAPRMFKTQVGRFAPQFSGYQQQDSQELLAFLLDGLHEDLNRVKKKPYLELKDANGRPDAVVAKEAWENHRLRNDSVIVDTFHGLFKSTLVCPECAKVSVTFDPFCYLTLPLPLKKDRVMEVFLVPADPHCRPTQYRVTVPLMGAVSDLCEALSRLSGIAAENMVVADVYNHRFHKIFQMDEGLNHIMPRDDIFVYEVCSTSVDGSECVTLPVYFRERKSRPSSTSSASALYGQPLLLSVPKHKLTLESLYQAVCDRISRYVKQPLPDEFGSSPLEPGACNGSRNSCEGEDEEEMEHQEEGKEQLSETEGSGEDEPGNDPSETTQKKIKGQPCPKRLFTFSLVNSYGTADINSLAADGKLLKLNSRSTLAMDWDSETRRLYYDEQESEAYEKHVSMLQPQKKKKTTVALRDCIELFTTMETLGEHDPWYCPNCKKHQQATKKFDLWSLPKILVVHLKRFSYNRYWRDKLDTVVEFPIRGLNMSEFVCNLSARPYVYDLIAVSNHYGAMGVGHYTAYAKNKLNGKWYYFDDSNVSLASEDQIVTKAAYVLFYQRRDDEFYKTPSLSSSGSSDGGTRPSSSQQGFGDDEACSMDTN
Summary of the method: as §1

Measured: log2 ratio of Biotin-Ahx-Ub-VS probe labelling

Chain of USP34 (Q70CQ2 whole entry, the tested form may be a part): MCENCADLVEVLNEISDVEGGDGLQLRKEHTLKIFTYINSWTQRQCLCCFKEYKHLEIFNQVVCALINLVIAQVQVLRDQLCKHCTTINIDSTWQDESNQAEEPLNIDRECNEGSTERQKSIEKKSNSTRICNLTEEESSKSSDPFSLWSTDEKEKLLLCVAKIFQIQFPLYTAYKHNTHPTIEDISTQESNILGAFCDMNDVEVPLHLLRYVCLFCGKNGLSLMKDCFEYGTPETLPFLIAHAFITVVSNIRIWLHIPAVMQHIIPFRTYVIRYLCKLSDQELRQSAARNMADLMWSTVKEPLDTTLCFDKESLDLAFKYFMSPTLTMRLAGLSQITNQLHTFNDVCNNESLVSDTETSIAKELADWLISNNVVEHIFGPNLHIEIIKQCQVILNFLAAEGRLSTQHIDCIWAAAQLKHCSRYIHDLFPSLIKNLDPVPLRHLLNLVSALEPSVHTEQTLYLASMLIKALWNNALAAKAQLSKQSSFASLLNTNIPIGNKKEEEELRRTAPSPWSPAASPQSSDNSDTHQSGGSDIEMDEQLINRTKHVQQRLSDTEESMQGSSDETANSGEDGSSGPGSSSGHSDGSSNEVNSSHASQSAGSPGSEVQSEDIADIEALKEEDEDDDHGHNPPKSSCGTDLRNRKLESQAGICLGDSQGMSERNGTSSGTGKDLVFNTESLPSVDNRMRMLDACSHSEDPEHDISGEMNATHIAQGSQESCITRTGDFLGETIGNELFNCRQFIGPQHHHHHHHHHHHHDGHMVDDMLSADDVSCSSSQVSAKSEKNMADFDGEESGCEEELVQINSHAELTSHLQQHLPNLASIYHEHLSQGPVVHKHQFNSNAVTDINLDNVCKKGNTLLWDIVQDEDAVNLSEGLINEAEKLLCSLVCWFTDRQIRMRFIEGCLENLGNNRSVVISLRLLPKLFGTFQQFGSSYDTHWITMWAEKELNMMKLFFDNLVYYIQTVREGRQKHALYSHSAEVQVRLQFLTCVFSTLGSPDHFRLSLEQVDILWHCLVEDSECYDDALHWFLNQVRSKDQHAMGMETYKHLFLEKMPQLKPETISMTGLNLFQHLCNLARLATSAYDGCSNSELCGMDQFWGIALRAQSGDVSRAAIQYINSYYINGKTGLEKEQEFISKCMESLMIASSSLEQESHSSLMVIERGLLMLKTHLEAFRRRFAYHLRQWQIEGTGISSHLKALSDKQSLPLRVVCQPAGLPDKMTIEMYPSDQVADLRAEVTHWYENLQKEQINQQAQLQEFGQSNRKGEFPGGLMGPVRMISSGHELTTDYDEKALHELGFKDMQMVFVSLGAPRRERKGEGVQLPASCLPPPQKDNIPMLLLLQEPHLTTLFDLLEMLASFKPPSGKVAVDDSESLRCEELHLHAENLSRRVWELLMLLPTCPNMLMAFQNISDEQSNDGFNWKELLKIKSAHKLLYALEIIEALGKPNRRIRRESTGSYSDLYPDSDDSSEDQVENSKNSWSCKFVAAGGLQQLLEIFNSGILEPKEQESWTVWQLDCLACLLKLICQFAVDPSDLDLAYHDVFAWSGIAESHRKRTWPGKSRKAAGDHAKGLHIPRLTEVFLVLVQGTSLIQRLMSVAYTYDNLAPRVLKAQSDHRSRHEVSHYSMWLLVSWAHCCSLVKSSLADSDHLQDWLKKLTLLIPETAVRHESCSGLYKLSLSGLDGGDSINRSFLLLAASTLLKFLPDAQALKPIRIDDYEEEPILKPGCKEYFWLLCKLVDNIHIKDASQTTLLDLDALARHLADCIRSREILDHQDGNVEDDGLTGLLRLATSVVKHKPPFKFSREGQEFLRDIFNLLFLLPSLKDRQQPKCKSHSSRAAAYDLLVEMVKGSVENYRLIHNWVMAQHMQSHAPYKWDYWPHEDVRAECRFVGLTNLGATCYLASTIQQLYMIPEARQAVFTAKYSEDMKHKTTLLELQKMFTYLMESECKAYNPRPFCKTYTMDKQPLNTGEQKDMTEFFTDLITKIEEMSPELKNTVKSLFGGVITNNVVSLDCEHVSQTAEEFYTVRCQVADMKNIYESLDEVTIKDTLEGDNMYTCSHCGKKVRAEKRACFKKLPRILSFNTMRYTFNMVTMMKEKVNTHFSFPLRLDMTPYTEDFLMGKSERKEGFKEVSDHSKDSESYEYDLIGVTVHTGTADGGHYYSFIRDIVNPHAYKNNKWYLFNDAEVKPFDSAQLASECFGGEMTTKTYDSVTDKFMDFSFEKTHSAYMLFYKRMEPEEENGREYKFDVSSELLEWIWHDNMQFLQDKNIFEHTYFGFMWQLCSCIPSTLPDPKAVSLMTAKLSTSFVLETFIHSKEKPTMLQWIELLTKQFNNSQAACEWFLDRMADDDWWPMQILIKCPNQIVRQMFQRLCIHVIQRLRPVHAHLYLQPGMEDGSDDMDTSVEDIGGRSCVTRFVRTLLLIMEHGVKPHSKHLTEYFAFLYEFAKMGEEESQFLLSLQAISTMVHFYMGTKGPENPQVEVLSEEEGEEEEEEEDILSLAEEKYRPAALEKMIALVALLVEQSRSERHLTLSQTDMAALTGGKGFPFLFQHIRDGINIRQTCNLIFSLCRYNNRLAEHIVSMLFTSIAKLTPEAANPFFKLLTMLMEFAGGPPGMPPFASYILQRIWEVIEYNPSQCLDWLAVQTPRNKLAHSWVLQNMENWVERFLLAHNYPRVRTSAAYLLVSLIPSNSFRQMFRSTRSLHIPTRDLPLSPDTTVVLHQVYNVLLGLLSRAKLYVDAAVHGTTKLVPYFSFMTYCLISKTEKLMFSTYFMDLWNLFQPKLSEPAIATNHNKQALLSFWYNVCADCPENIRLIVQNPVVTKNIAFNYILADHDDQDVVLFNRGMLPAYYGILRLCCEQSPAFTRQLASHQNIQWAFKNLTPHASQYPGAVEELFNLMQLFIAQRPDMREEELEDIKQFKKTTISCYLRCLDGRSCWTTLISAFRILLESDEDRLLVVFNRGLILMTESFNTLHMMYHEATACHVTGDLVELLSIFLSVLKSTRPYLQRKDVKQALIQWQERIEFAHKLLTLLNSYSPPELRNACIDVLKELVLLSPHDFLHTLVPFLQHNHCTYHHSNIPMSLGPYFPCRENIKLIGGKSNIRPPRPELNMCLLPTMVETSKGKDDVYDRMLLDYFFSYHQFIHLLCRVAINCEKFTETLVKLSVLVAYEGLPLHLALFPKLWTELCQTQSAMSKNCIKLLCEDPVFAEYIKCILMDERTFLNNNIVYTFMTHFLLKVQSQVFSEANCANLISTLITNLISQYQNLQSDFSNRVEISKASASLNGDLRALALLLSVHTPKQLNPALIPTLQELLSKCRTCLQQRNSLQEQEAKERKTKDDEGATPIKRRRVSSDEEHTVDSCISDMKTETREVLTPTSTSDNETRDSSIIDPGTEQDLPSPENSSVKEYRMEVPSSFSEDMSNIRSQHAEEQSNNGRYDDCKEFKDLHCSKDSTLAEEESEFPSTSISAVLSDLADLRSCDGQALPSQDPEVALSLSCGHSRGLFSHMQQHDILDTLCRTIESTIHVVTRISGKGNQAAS

CC(NC(=O)CCl)c1cc2n(n1)CCCC2.Cl (stereo not given)
inactive: USP34 -0.00259 | USP36 0.028 | USP38 -0.215 | USP39 -0.149 | USP4 -0.121
